The record followed here is PubChem BioAssay (NCATS).

Assay [1] addresses Luciferin 4-monooxygenase (Photinus pyralis) (UniProt P08659). Kind of assay: Biochemical firefly luciferase enzyme assay for NPC (AID 624030).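 Also: purified P. pyralis luciferase at 10 nM with luciferin and ATP substrate; nearly all actives have a fitted effect of over 70% in size.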 The essentials:
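Counter-screen for direct inhibition of the luciferase enzyme by approved-drug library compounds, run at 10 nM enzyme in 50 mM Tris acetate (final). Luminescence was read within 5 min of enzyme-buffer addition and normalized to PTC124 versus DMSO (0%).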

A short description of assay [2]: S16 Schwann cell viability assay (CellTiter-Glo assay) (AID 624031). Also: nearly all actives have a fitted effect of over 70% in size. Also: potency is read from the fitted curve at half-maximal effect. In a few lines:
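Counter-screen for cytotoxicity: parental S16 rat Schwann cells lacking the PMP22 reporters, treated 24 h with compound, viability from cellular ATP by CellTiter-Glo luminescence, normalized to DMSO (0%) and no-cell wells.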
In general terms: ATP-based viability assays read luminescence as a measure of living cells.

Assay [3] can be described thus: S16 Schwann cell PMP22 intronic element firefly luciferase assay (AID 624032). Also: nearly all actives have a fitted effect of over 30% in size. Also: potency is read from the fitted curve at half-maximal effect. In a few lines: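 Rat S16 Schwann cells stably carrying a PMP22 intronic element-driven Fluc reporter were seeded overnight, then exposed to compounds for 24 h at 37 °C. Luminescence was normalized to PTC124 (positive control) and DMSO (0% activity).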
Assay [4] can be described thus: S16 Schwann cell PMP22 intronic element beta-lactamase assay (AID 624044; calls by dose curve; also: nearly all actives have a fitted effect of over 15% in size). In a few lines:
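Rat S16 Schwann cells with beta-Lac driven by a PMP22 intronic element, compound-treated 24 h at 37 °C. LiveBLAzer FRET B/G read: 460 nm normalized to potassium clavulanate vs DMSO; 535 nm FRET as viability; concentration-effect curves classified.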

Assay [5] deals with CP262. Description: qHTS profiling for inhibitors of Plasmodium falciparum proliferation (AID 504749). Also: nearly all actives have a fitted effect of over 60% in size. Also: potency is read from the fitted curve at half-maximal effect. The settings on record: P. falciparum in erythrocytes, SYBR Green DNA, 72 h; series mostly up to 28.7 µM. In a few lines:
(§1)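 Parasite proliferation within erythrocytes, 72 h exposure. Endpoint: SYBR Green I fluorescence after overnight lysis at room temperature. Controls: 0.29 uM artemisinin, DMSO.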
A general note: qHTS replaces the single test concentration by a dilution series.

The test system of assay [6] is CP266. The description is as above. The settings on record: P. falciparum in erythrocytes, SYBR Green DNA, 72 h; series mostly up to 28.7 µM. In a few lines: as §1
Assay [7] concerns CP315. The assay is described as above. The settings on record: P. falciparum in erythrocytes, SYBR Green DNA, 72 h; series mostly up to 28.7 µM. The essentials:
as §1

Assay [8] concerns CP325. The description is as above. The settings on record: P. falciparum in erythrocytes, SYBR Green DNA, 72 h; series mostly up to 28.7 µM. The essentials:
as §1

The subject of assay [9] is DIV14. Described as above. The settings on record: P. falciparum in erythrocytes, SYBR Green DNA, 72 h; series mostly up to 28.7 µM. In a few lines:
as §1

The subject of assay [10] is DIV17. Described as above. The settings on record: P. falciparum in erythrocytes, SYBR Green DNA, 72 h; series mostly up to 28.7 µM. In a few lines: as §1
The test system of assay [11] is ICS. The description is as above. The settings on record: P. falciparum in erythrocytes, SYBR Green DNA, 72 h; series mostly up to 28.7 µM. The essentials: as §1
In assay [12] the test system is N140. Described as above. The settings on record: P. falciparum in erythrocytes, SYBR Green DNA, 72 h; series mostly up to 28.7 µM. In a few lines: as §1
Assay [13] relates to PC15. The description is as above. The settings on record: P. falciparum in erythrocytes, SYBR Green DNA, 72 h; series mostly up to 28.7 µM. In a few lines: as §1
For assay [14], the system named is AS120. Described as above. The settings on record: P. falciparum in erythrocytes, SYBR Green DNA, 72 h; series mostly up to 28.7 µM. In a few lines:
as §1

Assay [15] has as its system CP191. The assay is described as above. The settings on record: P. falciparum in erythrocytes, SYBR Green DNA, 72 h; series mostly up to 28.7 µM. In a few lines: as §1
Assay [16] relates to CP237. The description is as above. The settings on record: P. falciparum in erythrocytes, SYBR Green DNA, 72 h; series mostly up to 28.7 µM. The essentials:
as §1

Assay [17] concerns DIV30. Described as above. The settings on record: P. falciparum in erythrocytes, SYBR Green DNA, 72 h; series mostly up to 28.7 µM. In a few lines: as §1
In assay [18] the test system is P94_40. The description is as above. The settings on record: P. falciparum in erythrocytes, SYBR Green DNA, 72 h; series mostly up to 28.7 µM. In a few lines:
as §1

Assay [19] deals with PC49. Described as above. The settings on record: P. falciparum in erythrocytes, SYBR Green DNA, 72 h; series mostly up to 28.7 µM. The essentials:
as §1

Assay [20] concerns TAB113. Described as above. The settings on record: P. falciparum in erythrocytes, SYBR Green DNA, 72 h; series mostly up to 28.7 µM. In a few lines: as §1

Inconclusive results are not listed. Active and inactive are the calls of the source. Unless noted, calls follow the shape of the dose curve; as a rule, active = well fitted curve in the direction sought with a large enough effect; inconclusive = small, poorly fitted or top-dose-only effect, or another doubt; inactive = no such curve, though single readings can be large; an effect the other way counts as inactive or inconclusive.

Chain of Luciferin 4-monooxygenase (Photinus pyralis) (P08659 whole entry, looked up): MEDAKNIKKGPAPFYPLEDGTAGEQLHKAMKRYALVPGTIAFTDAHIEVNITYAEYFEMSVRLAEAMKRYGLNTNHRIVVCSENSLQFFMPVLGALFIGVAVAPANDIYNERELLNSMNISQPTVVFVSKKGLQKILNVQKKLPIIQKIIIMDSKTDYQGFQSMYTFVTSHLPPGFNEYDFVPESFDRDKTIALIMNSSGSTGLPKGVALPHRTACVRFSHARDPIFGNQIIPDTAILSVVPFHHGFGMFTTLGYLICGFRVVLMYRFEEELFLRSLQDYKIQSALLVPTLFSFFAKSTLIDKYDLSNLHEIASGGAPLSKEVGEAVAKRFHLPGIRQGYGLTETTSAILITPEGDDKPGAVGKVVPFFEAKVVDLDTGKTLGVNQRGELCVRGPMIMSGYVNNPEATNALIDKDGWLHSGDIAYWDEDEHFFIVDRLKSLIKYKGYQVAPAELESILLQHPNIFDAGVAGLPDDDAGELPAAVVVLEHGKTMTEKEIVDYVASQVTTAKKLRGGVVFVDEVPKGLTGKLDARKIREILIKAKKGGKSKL

Take `CCc1ccc2c(c1)N(C[C@H](C)CN(C)C)c1ccccc1S2`: the result in assay [1] and in assay [4] was inactive. In addition, the Potency in assay [2] is 28.7 µM (active); in [9], 8.49 µM (active); in [10], 6.01 µM (active); in assay [11], 7.94 µM (active). Further, the Potency result in [3], in assay [5], in assay [6], in [7], in assay [8] and in assay [12] was “inactive” throughout. In addition, the Potency result in [13] is “inactive”.

`OC[C@H](S)CS`: the Potency in [2] was 36.1 µM (active); in [3], 7.21 µM (active); in assay [16] it was 2.24 µM (active); in [9] it was 12 µM (active); in [10], 3.38 µM (active); in assay [11] it was 2.24 µM (active). Further, in assay [13], the Potency was 3.16 µM (active). Further, the Potency entry in assay [14], in [15], in assay [6], in assay [7], in [17] and in assay [18] was “inactive” throughout. Further, the Potency entry in assay [19] and in assay [20] was “inactive” throughout.

`C[N+]1(C)[C@@H]2CC(OC(=O)[C@@H](CO)c3ccccc3)C[C@@H]1[C@H]1O[C@H]12` (some centres not stated): the outcome in assay [1] and in assay [4] was inactive. Moreover, the Potency result in assay [2], in [3], in assay [14], in assay [15], in assay [16] and in assay [5] was “inactive” each time. Besides, the Potency result in assay [6], in [7], in assay [8], in [9], in [10] and in assay [17] was “inactive” each time. The Potency entry in assay [11], in assay [12], in [18], in [13], in [19] and in assay [20] was “inactive” each time.

As for `CC(=O)N1CCN(c2ccc(OC[C@@H]3CO[C@@](Cn4ccnc4)(c4ccc(Cl)cc4Cl)O3)cc2)CC1`, the call in assay [1] and in [4] was inactive. For the same molecule, the Potency result in assay [2], in [3], in [14], in assay [15], in assay [16] and in assay [5] was “inactive” each time. The Potency result in assay [8], in assay [17], in [12], in assay [18], in assay [19] and in [20] was “inactive” in each case.

Take `N[C@H](COP(=O)(O)O)C(=O)O`: the molecule was called inactive in assay [1] and in [4]. The Potency result in [2], in [3], in assay [14], in assay [15], in [16] and in [5] was “inactive” each time. Besides, the Potency result in assay [6], in assay [7], in [8], in [9], in assay [10] and in assay [17] was “inactive” each time. Also, the Potency result in assay [11], in assay [12], in assay [18], in [13], in assay [19] and in [20] was “inactive” throughout.
